For 115 molecules, outcome results are on record in PubChem BioAssay AID618 (Sanford-Burnham Center for Chemical Genomics, 2007).

Structures are written as SMILES. Screen size: about 87,000 compounds; about 540 (0.62%) were called active. No rule for the calls is given here. Shown is part of a subset that was picked to be rich in actives. Entries with a potency or affinity are not part of this list.

This test is described as follows: MT1-MMP gene expression reporter suppression – cell-based, luciferase reporter, luminescence (AID 618).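 Also: actives suppress MT1-MMP promoter-driven transcription so potencies describe inhibitors.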 The note with it: MT1-MMP promoter luciferase reporter cells. In general terms: In a reporter assay the amount or activity of a reporter protein is the signal.
Take `O=c1c2ccccc2cnn1-c1ccc(Cl)cc1`: the outcome was inactive. Take `CCOc1ccccc1CNC(=O)C1CCCN(c2nc3ccccc3o2)C1` (stereo not given): the molecule was classed as inactive.

Consider `CC(C)CN1C(=O)c2ccc(NC(=O)c3cccs3)cc2C1=O`, for which the outcome was inactive. In the case of `COc1ccc2c(=O)c(-c3nc(C)cs3)coc2c1` it was “active”; in that of `Cc1cc(C)c(S(=O)(=O)N2CCC(C(=O)NCc3ccco3)CC2)c(C)c1`, “inactive”; in that of `Nc1ccc(-c2cnc(-c3ccc(N)cc3)nc2)cc1`, “inactive”. In the case of `COc1cccc(-n2nnnc2SCC(=O)Nc2cccc(C)n2)c1` it was “inactive”; in that of `C=CCn1c(/N=C/c2ccc(N(C)C)cc2)nc2ccccc21`, “inactive”; in that of `O=C(NCc1ccc(F)cc1)C1CCC(=O)N1CCc1ccccc1` (stereo not given), “inactive”. For `CC1CCc2nc(NC(=O)C3CC3)sc2C1` (stereo not given), the outcome was inactive. In the case of `CCC(OC(=O)c1cc2sccc2n1C)C(=O)NCC1CCCO1` (stereo not given) it was “inactive”; in that of `Clc1cc(Cl)c(OCc2nc(-c3ccccn3)no2)cc1Cl`, “inactive”; in that of `O=C(NCCCn1ccnc1)c1cc2c(s1)CCCCC2`, “inactive”. Under `CN(C)S(=O)(=O)c1ccc(C(=O)Nc2ccc(CCC(=O)N3CCCC3)cc2)cc1` stands “inactive”; under `Oc1c(CN2CCOCC2)cc(COCc2ccccc2)c2cccnc12`, “inactive”. Under `Cc1cn(Cc2ccccc2)c(=O)[nH]c1=O` stands “inactive”; under `Cc1ccc(O)c(C(=O)CC(=O)c2cccc(F)c2)c1`, “inactive”; under `Cc1ccc2c(c1)C(N1CCCC1=O)CC(c1ccco1)N2` (stereo not given), “active”. With `COc1cccc(C(=O)Nc2ccc(NC(=O)C(C)(C)C)cn2)c1`, the outcome was active. In the case of `Cc1nc2ncnn2c(Nc2ccc3c(c2)OCO3)c1Cc1ccccc1` it was “inactive”; in that of `O=C(CCCC(=O)N(CC(=O)NC1CCCC1)Cc1ccccc1)Nc1ccccn1`, “inactive”. In the case of `O=S(=O)(c1ccc2c(c1)C(=NO)c1cc(S(=O)(=O)N3CCCCC3)ccc1-2)N1CCCCC1`, the call was active. In the case of `CC(=O)N1c2ccccc2C(=O)OC1c1cccnc1` (stereo not given) it was “inactive”; in that of `CN(C)C(=O)CSc1nnc2sc3ccccc3n12`, “inactive”; in that of `Cc1c(C(=O)OC(C)CCN(C)C)oc2ccccc12` (stereo not given), “inactive”. Consider `CC(C)(C)C(=O)Nc1ccc2oc(-c3cc(F)c(F)cc3Cl)nc2c1`, for which the result was inactive. Under `CCn1c(CCNC(=O)c2cccs2)nnc1SCC(=O)NC1CCCCC1` stands “inactive”; under `CCOc1cccc(C(=O)Nc2nccs2)c1`, “inactive”.

For `CCOc1cc(/C=N/n2cnnc2)ccc1O`, the molecule was classed as inactive.

Consider `Cc1ccc2cc3c(N)c(C(=O)N4CCOCC4)sc3nc2c1`, for which the call was inactive.

For `O=C(Nc1ccc(N2CCCCC2)cc1)c1ccc(F)cc1`, the result was inactive. Regarding `CCN(CC)c1ccc2cc(-c3nc4ccccc4n3C)c(=O)oc2c1`, the call was inactive. Under `COC(=O)c1ccc(-c2nc3ccccc3o2)cc1` stands “inactive”; under `Oc1ccc(Nc2nc(-c3ccc(O)cc3)cs2)cc1`, “inactive”; under `COc1ccc(-n2nnnc2S(=O)(=O)Cc2ccc(C(=O)O)cc2)cc1`, “inactive”. Regarding `O=C(O)CSC1CC(=O)N(c2ccc(Cl)c(Cl)c2)C1=O` (stereo not given), the outcome was inactive. For `Cc1cc(C(=O)CSc2nnc(-c3ccccc3F)o2)c(C)n1Cc1cccs1`, the molecule was called inactive.

As for `COc1ccc(-c2nsc3c(N4CCN(C(=O)c5ccco5)CC4)ncnc23)cc1`, the molecule was classed as inactive.

In the case of `COc1cc(C2CC(=O)n3c(nc4ccccc43)S2)cc(OC)c1OC` (stereo not given), the molecule was classed as inactive. On to `Cc1noc(C)c1CSc1nc2[nH]ncc2c(=O)n1-c1ccccc1`, for which the call was active. As for `Cc1ccc(C(=O)Nc2cc(Cl)ccc2N2CCCCC2)s1`, the molecule was classed as inactive. Under `O=C(CCn1c(=O)oc2ccccc21)Nc1cccc(Cl)c1` stands “inactive”; under `COC(=O)c1ccc(Oc2cc(C)nc(SC)n2)cc1`, “inactive”; under `CCOC(=O)N1CCN(C(=O)c2ccc(CS(=O)(=O)c3ccc(OC)cc3)o2)CC1`, “inactive”. Take `Cc1ccc(CN(c2ccc(C(=O)NCc3ccccn3)cc2)S(C)(=O)=O)cc1`: the molecule was called inactive. `CC(=O)N1CCN(CCN=CC2=C(O)CC(c3ccc(Cl)cc3)CC2=O)CC1` (stereo not given): the outcome was inactive. For the molecule `CCCCCn1c(=O)[nH]c2cc(C(=O)O)ccc2c1=O`, the molecule was classed as inactive. Under `CCCOc1ccc(C(CC(=O)O)NC(=O)C23CC4CC(CC(C4)C2)C3)cc1` (stereo not given) stands “inactive”. `Cc1cc2c(c(=O)n1C1CC1)C(c1cccc(Cl)c1)C(C#N)=C(N)O2` (stereo not given): the molecule was classed as inactive.

Regarding `CCCC(=O)Nc1ccc(-c2nc3cc(C)c(C)cc3o2)cc1`, the call was inactive. In the case of `COc1cc(Nc2cc(C)nc3ncnn23)cc(OC)c1OC` it was “inactive”; in that of `Brc1ccc(-c2nc(-c3ccccc3)no2)o1`, “inactive”.

With `Cc1c(N/C=C/C(=O)c2ccc(Cl)cc2)c(=O)n(-c2ccccc2)n1C`, the call was inactive. As for `CCOc1ccccc1N1CC(C(=O)N2CCc3ccccc3C2)CC1=O` (stereo not given), the outcome was inactive. Regarding `O=C(Cn1cnc2ccccc2c1=O)N1CCOCC1`, the outcome was inactive. Under `Cc1ccc(Oc2cc(-n3nc(C)cc3C)ncn2)cc1` stands “inactive”. Under `NC1=NC2(CCC(c3ccccc3)CC2)n2c(nc3ccccc32)N1` (stereo not given) stands “inactive”; under `Nc1ccc2oc(-c3cc(Br)ccc3Cl)nc2c1`, “inactive”. Under `CC(C)n1c(-c2ccc(N(C)C)cc2)nc2ccccc21` stands “inactive”. As to `O=C(Cc1ccc(Br)cc1)OCC(=O)c1ccc2c(c1)OCCO2`, the call was inactive.

Regarding `Cn1cc(C(=O)c2ccccc2)cc1-c1nc2ccccc2n1C`, the molecule was classed as inactive. In the case of `CC(C)(C)Nc1nc(NCc2cccnc2)nc(N2CCOCC2)n1` it was “inactive”; in that of `Brc1ccc(-c2ncc(-c3ccccc3)cn2)cc1`, “inactive”.

In the case of `C=CCn1c(SCc2c(C)noc2C)nc2cc(C(=O)O)ccc2c1=O`, the outcome was inactive. `COc1ccc(NC(=O)c2cc(CN3C(=O)c4ccccc4C3=O)ccc2OC)cn1`: the molecule was called inactive. As to `Cc1ccc(NC(=O)NC(=O)N(c2ccccc2)S(C)(=O)=O)cc1`, the outcome was inactive. Under `O=C(Nc1ccncc1)C1COc2ccccc2O1` (stereo not given) stands “inactive”; under `CCN(CC)CCOC(=O)c1cccc(Cl)c1`, “inactive”; under `COC(=O)c1[nH]c2c(c1C)C(=O)CC(c1cccs1)C2` (stereo not given), “inactive”. For `CN(CC(=O)N1CC(=O)N(CCc2ccccc2)C(=O)C1)S(=O)(=O)c1cccc2nsnc12`, the call was inactive. In the case of `CC(=O)N(Cc1ccc(F)cc1)C1=C(NCc2ccccc2)C(=O)c2ccccc2C1=O` it was “active”; in that of `Clc1ccc2c(c1)C1OCCC1C(c1ccco1)N2` (stereo not given), “inactive”. `COc1ccc(-c2noc(-c3cccc(Cl)c3)n2)cc1OC`: the molecule was classed as inactive.

In the case of `CCOc1ccc(-c2nnc(-c3cccs3)o2)cc1`, the call was inactive. On to `CCC1=C2CC[C@H]3C(=O)N(c4ccccc4)C(=O)[C@H]3[C@H]2[C@@]2(Cc3ccccc3)C(=O)N(CC(=O)OC)C(=O)N2C1=O`, for which the molecule was called inactive. Under `CC(=O)NC(C1C(=O)CC(C)(C)CC1=O)(C(F)(F)F)C(F)(F)F` stands “inactive”.

Turning to `COc1ccccc1-c1nnc2n1N=C(c1ccc(O)c(O)c1)CS2`, the call was inactive. `CCOC(=O)N1CCN(C(=O)c2ccc3c(c2)sc2nc(-c4ccccc4)cn23)CC1`: the outcome was inactive. In the case of `O=C(c1ccc2snnc2c1)N1CCOCC1` it was “inactive”; in that of `CC1(C)CC(=O)C2=C(C1)OC1=C(C(=O)CC(C)(C)C1)C2c1ccc(O)cc1O`, “active”; in that of `COc1ccc(-c2noc(-c3ccccc3-c3ccccc3)n2)cc1`, “inactive”. In the case of `CC(Oc1ccc(Cl)cc1Cl)C(=O)NCc1ccncc1` (stereo not given) it was “inactive”.

For the molecule `COc1ccc(S(=O)(=O)Cc2ccc(C(=O)N3CCN(c4cccc(C)c4)C(C)C3)o2)cc1` (stereo not given), the result was active. In the case of `COc1ccc(C2NC3=C(CCC3)C3(C#N)C(OC)(OC)N=C(N)C23C#N)cc1` (stereo not given) it was “inactive”; in that of `c1ccc(-c2cc(-c3nc(-c4ccccn4)no3)c3ccccc3n2)cc1`, “inactive”; in that of `CCOC(=O)c1[nH]c2ccc(F)cc2c1NC(=O)C1=COCCO1`, “inactive”. As to `Cc1cc(C(=O)CSc2nnnn2-c2ccccc2)c(C)n1CC1CCCO1` (stereo not given), the outcome was inactive. In the case of `CCCCS(=O)(=O)/C=C\C=C/S(=O)(=O)CCCC` it was “active”. In the case of `Cc1cc(-c2csc(N)n2)c(C)n1C`, the outcome was inactive. Under `O=C(Nc1ccc(Cc2ccncc2)cc1)c1ccc(S(=O)(=O)N2CCOCC2)cc1` stands “inactive”. `O=C1CC(c2ccccc2)n2nc(NC(=O)c3cccs3)nc2N1` (stereo not given): the molecule was called inactive.

In the case of `NC(=O)c1ccccc1N/C=C/C(=O)c1ccc(Cl)cc1`, the call was inactive. `Cc1nnc(NC2=NCCCCC2)o1`: the outcome was inactive. Under `COc1cc(C(=O)N2CCN(C(=O)Cc3ccccc3)CC2)cc(OC)c1OC` stands “inactive”; under `CC(=O)c1cnc2cc(-c3ccc(Cl)cc3)nn2c1C`, “inactive”. Under `CCOC(=O)c1sc(Nc2ccc(C)cc2C)nc1C` stands “inactive”. In the case of `O=C(Nc1ccc(N2CCCCC2)c(C(=O)O)c1)c1ccco1` it was “inactive”; in that of `O=C(CSc1nc2ccsc2c(=O)n1NC(=O)c1ccccc1)NCc1ccco1`, “inactive”; in that of `Cc1cccc(OCC(=O)Nc2ccc3c(c2)OCO3)c1C`, “inactive”. As to `Cc1ccc(C(C)C)c(OCCN)c1`, the molecule was called inactive. Consider `NCc1ccc(-c2nc3ccccc3o2)cc1`, for which the result was inactive. As to `CCC(C)C1C(C#N)=C(N)Oc2n[nH]c(-c3ccccc3)c21` (stereo not given), the outcome was inactive. `COc1ccc(C(=O)NCCC2=CCCCC2)cc1OC`: the call was inactive. In the case of `CN=c1scc(C)n1/N=C/c1ccc2c(c1)OCO2` it was “active”. Under `CCN(CC)S(=O)(=O)c1cccc(-c2nc3n(n2)Cc2ccccc2-3)c1` stands “inactive”; under `COCCn1nnnc1C(c1ccc(OC)cc1OC)N1CCN(c2ccccc2F)CC1` (stereo not given), “inactive”; under `c1ccc(-c2nc(-c3ccncc3)no2)cc1`, “inactive”. In the case of `CCOc1ccc(Nc2cc(C)nc(-n3nc(C)cc3C)n2)cc1` it was “inactive”.

For the molecule `CCN(CC)c1ccc2cc(-c3nnc(-c4ccccc4)o3)c(=O)oc2c1`, the molecule was classed as inactive. In the case of `CC(C)(C)S(=O)(=O)c1ccc2nc3c(n2c1)CCCC3` it was “inactive”; in that of `Cc1ncc(S(=O)(=O)c2ccccc2)c(-c2ccc(Cl)cc2Cl)n1`, “inactive”; in that of `CC1CCCCC1NC(=O)C1CCN(S(=O)(=O)N2CCC3(CC2)OCCO3)CC1` (stereo not given), “inactive”. Under `O=C(Nc1ccc2c(c1)OCCO2)c1cccnc1` stands “inactive”. As to `COc1ccc(CNc2ccccc2SC)cc1OC`, the result was inactive. Under `CC(=O)c1c(C)nn(C(=O)N2CCOCC2)c1C` stands “inactive”.
